Results on 39 molecules are retold here after PubChem BioAssay (NCI).

About 83,000 compounds went through this panel and 20% of them were active in at least one assay; those are over-represented in the sample as a whole.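 Single-dose data. Exposure time 48 hours. Values below 10 considered active.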 Unmarked numbers belong to inactive results. The source made the active and inactive calls.

The assay relates to M14 melanoma. As to the kind of experiment: NCI-60 one-dose screen, 48 h (100 = growth as untreated, 0 = no growth, -100 = all killed). The note with it: 10 µM unless noted.
In the case of `Clc1nnc2c3ccccc3ccn12`, the growth was 106%.

Take `COc1ccc(-c2nn(C(=O)NCCN(C)C)cc2-c2ccncc2)cc1Cl`: the growth is 45.8%.

`CCN1C(=O)N(CC)C2C1NN=c1s/c(=C\c3ccco3)c(=O)n12` (centres undefined): the growth was 5.24% (active).

In the case of `CC(C)N(C(=S)SSC(=S)N(C(C)C)C(C)C)C(C)C`, the growth was 101%.

With `CC(C)=CC[C@@H]1CC2(CC=C(C)C)C(=O)C(OC3(C(=O)c4ccccc4)C(=O)C4(CC=C(C)C)C[C@@H](CC=C(C)C)C(C)(C)C(CC=C(C)C)(C4=O)C3=O)(C(=O)c3ccccc3)C(=O)C(CC=C(C)C)(C2=O)C1(C)C` (some centres undefined), the growth is -2.59% (active).

As for `CCCCCCCCCCCCCCCC1=NCCN1`, the growth was 72.3%.

Turning to `COc1cc([N+](=O)[O-])cc(OC)c1OC`, the growth is 108%.

Consider `NNC(=O)CSc1nc2scc(-c3ccccc3)c2c(=O)n1-c1ccccc1`, for which the growth is 112%.

As for `C=CCN(CC#N)CC=C`, the growth was 102%.

Take `CCOC(=O)Cn1c(-c2nonc2NC(=O)c2ccccc2F)nc2ccccc21`: the growth was 61.5%.

Regarding `CCCCCCCOc1cccc(/C=C2\N=C3SCCCN3C2=O)c1`, the growth was 102%.

Regarding `Cc1c2c(cc3c1[nH]c1ccccc13)C=NCC2`, the growth is 91%.

Take `COc1cc(OC)c(Cl)cc1N`: the growth is 115%.

As for `CS(=O)(=O)c1ccc(C(=O)Nc2ccc(Cl)c(-c3ccccn3)c2)c(Cl)c1`, the growth was 26.8%.

As for `Cc1cc([N+](=O)[O-])c(C)cc1N`, the growth is 104%.

Turning to `COc1cnc2c(c1)C(=O)c1c-2n(CCCN2CCNCC2)c(=O)c2cc(Cl)ccc12`, the growth is -79.5% (active).

For the molecule `COc1cc(/C=C2\CN(C(=O)OC(C)(C)C)C/C(=C\c3ccc(O)c(OC)c3)C2=O)ccc1O`, the growth is 93.9%.

In the case of `CCN1C(=O)C(C)C=C(C)C=C1C` (centres undefined), the growth is 120%.

Take `COCc1nc(NS(=O)(=O)c2ccc(N)cc2)nc(C)c1Br`: the growth was 101%.

Regarding `O=c1c2cc(Br)cc(Br)c2nc(-c2ccc(Cl)cc2)n1/N=C\c1ccccc1F`, the growth was 81.8%.

For the molecule `CCCCCCCCCCCCCC1=NC(C)(C)CN1C(C)C`, the growth is -74.8% (active).

Take `CCC(=O)OCc1ccc(OC)cc1`: the growth is 100%.

For `Fc1ccc(-c2cnc3nonc3n2)c(F)c1`, the growth is 97.2%.

Consider `O=S(=O)(Nc1ccc2ccccc2c1)N1CCCCC1`, for which the growth was 38.6%.

With `CCn1c(Cc2ccccc2Nc2c(Cl)cccc2Cl)nnc1SCC(=O)Nc1cccc(OC)c1`, the growth is 76.4%.

`CCN(CC)CC(=O)Nc1c(C)ccc(N)c1C`: the growth was 101%.

Take `C=C1C[C@@]2(C)C(CC[C@]3(C)C2CC=C2C4CC(C)(C)C[C@@H](OC(=O)/C(C)=C\C)[C@]4(C(=O)O)CC[C@]23C)C(C)(C)C1=O` (some centres undefined): the growth is -14.2% (active).

In the case of `C=C1C(=O)O[C@H]2[C@H]1CC/C(COC(=O)NCc1cccc(OC)c1)=C\CC[C@@]1(C)O[C@@H]21`, the growth was -7.62% (active).

With `CCCCOc1nc2ccccc2cc1/C=C/c1cc(/C=C/c2cc3ccccc3nc2OCCCC)n(-c2ccccc2)n1`, the growth is 99.7%.

Turning to `CCCCc1nc(Cl)c(C2CC(c3ccc(S(N)(=O)=O)cc3)=NN2c2cc(Cl)cc(Cl)c2)[nH]1` (centres undefined), the growth was 18.7%.

Take `O=C(N/N=C\c1cc(Br)ccc1O)c1ccncc1`: the growth was 19.2%.

Regarding `CC(C)C/C=C/C=C/C(=O)N[C@@H](CC(N)=O)C(=O)N[C@@H]1C(=O)N[C@H](c2ccc(O)cc2)C(=O)N[C@H](CCCN)C(=O)N[C@H]([C@@H](C)O)C(=O)N[C@H](c2ccc(O)cc2)C(=O)N[C@H](c2ccc(O)cc2)C(=O)N[C@H]([C@H](C)O)C(=O)N[C@H](Cc2ccccc2)C(=O)N[C@H](CCCN)C(=O)N[C@H](c2ccc(O[C@H]3O[C@@H](CO)[C@@H](O)[C@@H](O)[C@H]3O[C@@H]3O[C@H](CO)[C@H](O)[C@H](O)[C@@H]3O)cc2)C(=O)N[C@H]([C@H](C)O)C(=O)N[C@H](c2ccc(O)cc2)C(=O)NCC(=O)N[C@H](CC(C)C)C(=O)N[C@H](C)C(=O)N[C@H](c2ccc(O)c(Cl)c2)C(=O)O[C@@H]1C(N)=O`, the growth is 44.4%.

Take `CN(C)c1ccc(/C=C\c2cccc[n+]2C)cc1`: the growth was 69.6%.

Consider `COC(=O)CSc1ccc(Cl)cc1`, for which the growth is 103%.

For the molecule `S=C(S)Oc1cccc2cccnc12`, the growth was 105%.

As for `O=C1NN(C(=O)c2ccccc2)C(c2ccc(Cl)c(Cl)c2)=C/C1=C\c1ccccc1[N+](=O)[O-]`, the growth was -28% [6.75 µM] (active).

With `CCOC(=O)Nc1ccc2nc(Sc3ccc(Cl)cc3)sc2c1`, the growth was 30%.

Consider `COc1cc(C2CC(c3cccc(Nc4ccnc5cc(Cl)ccc45)c3)=NN2C=O)cc(OC)c1OC` (centres undefined), for which the growth is -26.7% (active).

With `c1cn2cc(-c3ccc4ncn(C5CCCCC5)c4c3)nc(-c3ccc4c(c3)ncn4C3CCCCC3)c2n1`, the growth is -50.8% (active).
